# Unmarked numbers belong to inactive results. Results filed as inconclusive are left out. Where a call stands in place of a potency, no number is given. The source made the active and inactive calls. Unless noted, the call rests on the fitted dose curve; in most records, active means well fitted curve in the direction sought with a large enough effect in the repeat runs; inconclusive means weak or mixed curves; inactive means no such curve, though single readings can be large; an effect the other way counts as inactive or inconclusive.
# Key:
# [1] = qHTS assay to identify small molecule agonists of the androgen receptor (AR) signaling pathway in the presence of an antagonist - cell viability counter screen (AID 1259379); further: nearly all actives have a fitted effect of over 25% in size; further: potency means the concentration at half of the fitted maximal effect;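 on activity change, negative = cytotoxicity: MDA-kb2 human breast cancer cells carrying an MMTV luciferase reporter; series mostly up to about 92 µM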
# Method in brief: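 Cytotoxicity is assessed by CellTiter-Fluor in MDA-kb2 cells carrying an MMTV-driven luciferase reporter. Cells receive 3.0uM nilutamide plus compounds at 15 concentrations and incubate 16 hr at 37C without CO2 before fluorescence reading.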
# [2] = target: Androgen receptor (Homo sapiens) (UniProt P10275); experiment: qHTS assay to identify small molecule agonists of the androgen receptor (AR) signaling pathway in the presence of an antagonist (AID 1259381; calls by dose curve; further: nearly all actives have a fitted effect of over 15% in size)
# Chain of Androgen receptor (Homo sapiens) (P10275 whole entry, looked up): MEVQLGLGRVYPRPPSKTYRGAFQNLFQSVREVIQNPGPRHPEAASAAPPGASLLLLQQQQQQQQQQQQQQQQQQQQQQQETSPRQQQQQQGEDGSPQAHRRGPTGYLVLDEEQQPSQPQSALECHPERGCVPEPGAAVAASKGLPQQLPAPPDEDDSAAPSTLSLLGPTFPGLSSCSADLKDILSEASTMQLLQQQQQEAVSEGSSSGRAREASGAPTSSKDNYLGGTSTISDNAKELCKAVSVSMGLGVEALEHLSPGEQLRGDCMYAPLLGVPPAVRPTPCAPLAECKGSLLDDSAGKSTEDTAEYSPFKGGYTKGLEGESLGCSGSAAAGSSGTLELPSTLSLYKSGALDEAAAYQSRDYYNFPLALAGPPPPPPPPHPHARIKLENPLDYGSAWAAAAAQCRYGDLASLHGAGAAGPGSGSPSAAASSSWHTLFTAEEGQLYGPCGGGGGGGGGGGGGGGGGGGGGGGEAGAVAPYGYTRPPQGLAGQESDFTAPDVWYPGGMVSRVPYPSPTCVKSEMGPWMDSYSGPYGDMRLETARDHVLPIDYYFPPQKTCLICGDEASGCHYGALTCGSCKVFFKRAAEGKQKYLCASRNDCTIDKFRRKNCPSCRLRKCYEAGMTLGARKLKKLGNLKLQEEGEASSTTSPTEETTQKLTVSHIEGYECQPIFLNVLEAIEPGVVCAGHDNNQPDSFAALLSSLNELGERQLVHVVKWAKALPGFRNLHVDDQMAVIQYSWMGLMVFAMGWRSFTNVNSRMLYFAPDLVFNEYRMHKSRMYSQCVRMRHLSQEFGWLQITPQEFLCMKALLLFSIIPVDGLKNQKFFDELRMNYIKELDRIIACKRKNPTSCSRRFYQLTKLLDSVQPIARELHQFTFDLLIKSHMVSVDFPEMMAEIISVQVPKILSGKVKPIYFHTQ
# Method in brief: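 Agonist-mode confirmation screen: human MDA-kb2 cells stably expressing luciferase under an MMTV promoter bearing AR and GR response elements, co-treated with 3.0uM nilutamide (final). Luminescence measured after 16hr compound incubation.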
# [3] = qHTS assay to identify small molecule antagonists of the estrogen receptor beta (ER-beta) signaling pathway - cell viability counter screen (AID 1259382); further: nearly all actives have a fitted effect of over 55% in size; further: potency means the concentration at half of the fitted maximal effect;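 on activity change, negative = cytotoxicity: HEK293T cells carrying ER-beta-UAS-bla reporter stimulated with estradiol; series mostly up to about 92 µM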
# Method in brief: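 Cytotoxicity counter screen multiplexed with the beta-lactamase antagonist assay: GripTite HEK293T ER-beta-bla cells were treated 16 hr with test chemicals in the presence of 1nM 17-beta-estradiol, and viability was measured by CellTiter-Glo.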
# [4] = target: Estrogen receptor (Homo sapiens) (UniProt P03372); experiment: qHTS assay to identify small molecule agonists of the estrogen receptor alpha (ER-alpha) signaling pathway in the presence of an antagonist (AID 1259383; calls by dose curve; further: top concentration of the series differs between compounds; nearly all actives have a fitted effect of over 15% in size)
# Chain of Estrogen receptor (Homo sapiens) (P03372 whole entry, looked up): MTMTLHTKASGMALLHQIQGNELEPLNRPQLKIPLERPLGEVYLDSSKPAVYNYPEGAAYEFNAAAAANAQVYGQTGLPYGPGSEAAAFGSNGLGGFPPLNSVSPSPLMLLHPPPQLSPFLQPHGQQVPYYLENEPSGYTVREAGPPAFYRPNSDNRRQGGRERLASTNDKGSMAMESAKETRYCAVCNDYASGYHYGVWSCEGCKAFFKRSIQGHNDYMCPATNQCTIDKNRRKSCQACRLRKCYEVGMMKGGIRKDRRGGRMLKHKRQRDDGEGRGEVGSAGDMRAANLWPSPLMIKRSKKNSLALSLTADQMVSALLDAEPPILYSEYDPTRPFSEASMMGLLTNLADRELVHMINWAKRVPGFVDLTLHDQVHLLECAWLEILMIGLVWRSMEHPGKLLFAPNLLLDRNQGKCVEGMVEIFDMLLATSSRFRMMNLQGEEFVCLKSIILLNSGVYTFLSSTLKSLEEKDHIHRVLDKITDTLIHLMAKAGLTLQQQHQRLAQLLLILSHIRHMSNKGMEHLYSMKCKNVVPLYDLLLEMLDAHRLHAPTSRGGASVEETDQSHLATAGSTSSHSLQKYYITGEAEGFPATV
# Method in brief: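 Agonist-mode confirmation in the presence of the ER antagonist ICI-182,780 at 10.0nM final. Breast-derived VM7Luc4E2 reporter cells were exposed to compounds for 22hr, and ERE-driven luciferase was quantified by luminescence.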
# [5] = qHTS assay to identify small molecule agonists of the estrogen receptor alpha (ER-alpha) signaling pathway in the presence of an antagonist - cell viability counter screen (AID 1259386);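 further: cells exposed to compounds for 22 h at 37 °C before the viability read; nearly all actives have a fitted effect of over 30% in size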; further: potency means the concentration at half of the fitted maximal effect; on activity change, negative = cytotoxicity: series mostly up to about 92 µM
# Method in brief: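 Cytotoxicity was measured in parallel with the ERE-luciferase agonist screen, in the same wells. The cells were VM7Luc4E2, which endogenously express ER-alpha, and treatment was with compounds plus 10.0nM ICI-182,780 for 22hr.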
# [6] = qHTS assay to identify small molecule agonists of the estrogen receptor beta (ER-beta) signaling pathway - cell viability counter screen (AID 1259380); further: nearly all actives have a fitted effect of over 30% in size; further: potency means the concentration at half of the fitted maximal effect
# Method in brief: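 Cytotoxicity is measured in parallel with the reporter screen: after 16 hr compound exposure at 37C and a 2 hr LiveBLAzer step, CellTiter-Glo is added to the same ER-beta-UAS-bla HEK293T wells and luminescence read after 30 min.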
# [7] = qHTS assay to identify small molecule agonists or antagonists of the thyroid stimulating hormone receptor (TSHR) signaling pathway - wild type cell line counter screen (AID 1259384; calls by dose curve; further: potency means the concentration at half of the fitted maximal effect)
# Method in brief: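 Counter screen in untransfected Hek293: compounds (15-point titration, triplicate) plus phosphodiesterase inhibitor Ro20-1724 added after 18 h plating; 30 min RT. Intracellular cAMP via competitive d2/cryptate immunoassay, 1 h incubation.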
# [8] = target: Thyrotropin receptor (Homo sapiens) (UniProt P16473); experiment: qHTS assay to identify small molecule antagonists of the thyroid stimulating hormone receptor (TSHR) signaling pathway (AID 1259385; calls by dose curve; further: nearly all actives have a fitted effect of over 20% in size)
# Chain of Thyrotropin receptor (Homo sapiens) (P16473 whole entry, looked up): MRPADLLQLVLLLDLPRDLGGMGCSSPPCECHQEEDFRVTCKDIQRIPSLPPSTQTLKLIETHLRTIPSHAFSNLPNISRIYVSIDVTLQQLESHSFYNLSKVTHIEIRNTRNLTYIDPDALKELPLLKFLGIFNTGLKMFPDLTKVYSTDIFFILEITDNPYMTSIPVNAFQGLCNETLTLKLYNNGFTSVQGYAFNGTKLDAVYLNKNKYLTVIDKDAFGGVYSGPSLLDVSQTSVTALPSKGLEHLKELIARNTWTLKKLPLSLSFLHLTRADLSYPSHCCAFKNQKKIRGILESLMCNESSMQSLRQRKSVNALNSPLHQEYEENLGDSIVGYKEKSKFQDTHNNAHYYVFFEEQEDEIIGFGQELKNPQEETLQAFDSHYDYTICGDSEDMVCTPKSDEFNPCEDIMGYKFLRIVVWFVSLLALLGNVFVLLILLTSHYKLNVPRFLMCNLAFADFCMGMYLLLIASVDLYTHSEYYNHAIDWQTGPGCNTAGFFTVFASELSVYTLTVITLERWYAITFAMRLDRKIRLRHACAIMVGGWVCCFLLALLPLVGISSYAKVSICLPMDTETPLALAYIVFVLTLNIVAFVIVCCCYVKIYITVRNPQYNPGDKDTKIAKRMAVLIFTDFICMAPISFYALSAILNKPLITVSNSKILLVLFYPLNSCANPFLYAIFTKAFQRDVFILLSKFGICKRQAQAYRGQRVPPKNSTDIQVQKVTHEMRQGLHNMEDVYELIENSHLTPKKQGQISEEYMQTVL
# Method in brief: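 Antagonist mode: compound-treated TSHR-expressing HEK293 cells were stimulated with 1.5 ng/mL TSH (final) in presence of Ro20-1724 for 30 min at RT. HTRF cAMP detection after 1 h; each compound tested at 15 concentrations, triplicate.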
smiles,measurement,setting,value
NC(N)=NN=C(/C=C/c1ccc([N+](=O)[O-])o1)/C=C/c1ccc([N+](=O)[O-])o1,Potency,[1],8.41 µM (active)
same,Potency,[2],inactive
same,Potency,[3],23.7 µM (active)
same,Potency,[4],inactive
same,Potency,[5],9.44 µM (active)
CCCOc1ccc2nc(NC(=O)OC)[nH]c2c1,Potency,[1],inactive
same,Potency,[2],inactive
same,Potency,[3],inactive
same,Potency,[4],inactive
same,Potency,[5],inactive
N#CCc1cccc(C(F)(F)F)c1,Potency,[1],inactive
same,Potency,[6],inactive
same,Potency,[4],inactive
same,Potency,[7],inactive
same,Potency,[8],inactive
same,Potency,[5],inactive
CCCCC(CC)(CO)CO,Potency,[1],inactive
same,Potency,[6],inactive
same,Potency,[3],inactive
same,Potency,[8],inactive
same,Potency,[5],inactive
CC(C)NCC(O)c1cc(O)cc(O)c1 (stereo not drawn),Potency,[1],inactive
same,Potency,[6],inactive
same,Potency,[7],8.1 µM (active)
same,Potency,[8],inactive
same,Potency,[5],inactive
CC(=O)/C(C)=C/C1C(C)=CCCC1(C)C (stereo not drawn),Potency,[1],inactive
same,Potency,[3],inactive
same,Potency,[4],inactive
same,Potency,[7],inactive
same,Potency,[8],inactive
same,Potency,[5],inactive
CC(=O)O[C@H]1C[C@@H]2CC[C@@H]3[C@H](CC[C@@]4(C)[C@H]3C[C@H]([N+]3(C)CCCCC3)[C@@H]4OC(C)=O)[C@@]2(C)C[C@@H]1N1CCCCC1,Potency,[1],inactive
same,Potency,[3],inactive
same,Potency,[4],inactive
same,Potency,[7],inactive
same,Potency,[8],inactive
same,Potency,[5],inactive
CC(=O)/C=C/C1C(C)=CCCC1(C)C (stereo not drawn),Potency,[1],inactive
same,Potency,[6],inactive
same,Potency,[3],inactive
same,Potency,[4],inactive
same,Potency,[5],inactive
CN1CCC[C@@H]1c1cccnc1,Potency,[1],inactive
same,Potency,[6],inactive
same,Potency,[5],inactive
CCCCCC/C=C/C=O,Potency,[1],inactive
same,Potency,[6],inactive
same,Potency,[5],inactive
CC[C@@H]1C[C@H](N(Cc2cc(C(F)(F)F)cc(C(F)(F)F)c2)C(C)=O)c2cc(C(F)(F)F)ccc2N1C(=O)OC(C)C,Potency,[1],inactive
same,Potency,[6],inactive
same,Potency,[3],inactive
same,Potency,[4],inactive
same,Potency,[5],inactive
CCOC(=O)C1=NN(c2ccccc2)C(=O)C1,Potency,[1],inactive
same,Potency,[6],inactive
same,Potency,[4],inactive
same,Potency,[7],inactive
same,Potency,[8],inactive
same,Potency,[5],inactive
CC(C)c1ccc2c(C(C)C)cc(C(C)C)c(S(=O)(=O)O)c2c1,Potency,[1],inactive
same,Potency,[2],inactive
same,Potency,[3],inactive
same,Potency,[4],inactive
same,Potency,[8],inactive
same,Potency,[5],inactive
COc1ccc([C@@H]2Sc3ccccc3N(CCN(C)C)C(=O)[C@@H]2OC(C)=O)cc1,Potency,[1],inactive
same,Potency,[6],15 µM (active)
same,Potency,[3],21.1 µM (active)
same,Potency,[8],inactive
same,Potency,[5],inactive
CC(=O)c1c(C)c([N+](=O)[O-])c(C(C)(C)C)c([N+](=O)[O-])c1C,Potency,[1],inactive
same,Potency,[6],inactive
same,Potency,[3],inactive
same,Potency,[7],inactive
same,Potency,[8],inactive
same,Potency,[5],inactive
C1=Cc2ccccc2C1,Potency,[1],inactive
same,Potency,[6],inactive
same,Potency,[3],inactive
same,Potency,[4],inactive
same,Potency,[5],inactive
NC[C@H]1O[C@H](O[C@H]2[C@H](O)[C@@H](O[C@H]3O[C@H](CO)[C@@H](O)[C@H](N)[C@H]3O)[C@H](N)C[C@@H]2N)[C@H](O)[C@@H](O)[C@@H]1O,"activity change, negative = cytotoxicity",[1],1.81% [at 8.39 µM]
same,"activity change, negative = cytotoxicity",[6],5.67% [at 8.39 µM]
same,"activity change, negative = cytotoxicity",[3],0.386% [at 8.39 µM]
same,cAMP activity change,[7],"0.52% [at 8.39 µM, hits give high values]"
same,"activity change, negative = inhibition",[8],-7.09% [at 8.39 µM]
same,"activity change, negative = cytotoxicity",[5],-3.74% [at 8.39 µM]
O=C(c1ccccc1)c1ccc2n1CCC2C(=O)O (stereo not drawn),Potency,[1],inactive
same,Potency,[6],inactive
same,Potency,[3],inactive
same,Potency,[5],inactive
COCCCCCCCCOCCC[Si](C)(O[Si](C)(C)C)O[Si](C)(C)C,Potency,[1],17.2 µM (active)
same,Potency,[3],inactive
same,Potency,[4],inactive
same,Potency,[7],inactive
same,Potency,[8],inactive
same,Potency,[5],24.3 µM (active)
CC(C)(C)c1cc(CO)cc(C(C)(C)C)c1O,Potency,[1],inactive
same,Potency,[3],inactive
same,Potency,[4],inactive
same,Potency,[7],inactive
same,Potency,[5],inactive
Cc1cc(NC(=O)C(=O)O)cc(C)c1Oc1ccc(O)c2c1CCC2,Potency,[1],inactive
same,Potency,[2],inactive
same,Potency,[3],inactive
same,Potency,[4],inactive
same,Potency,[5],inactive

# From PubChem BioAssay (Tox21)
